# GAA spleen mod: lysosomal alpha-glucosidase (human) modulation; AID 2112; Potency, µM (top dose mostly 79.9 µM), hits mostly inhibitors; 240,000 compounds, 0.006% hits; P10253; human spleen homogenate, 4-MU-alpha-glucoside fluorescence
#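 Human spleen homogenate (1 ug) incubated with compounds and 1 mM 4-methylumbelliferyl-alpha-D-glucopyranoside in pH 5.0 citrate/phosphate buffer, 37 C, 40 min. Stopped at pH 10; 4-MU fluorescence (Ex 365/Em 440 nm); AC50 by Hill fit.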
# GAA glycogen mod: inhibitors or activators of human alpha-glucosidase glycogen cleavage; P10253; recombinant GAA, glycogen substrate, Amplex Red glucose oxidase fluorescence; Potency, µM (highest dose often 76.4 µM), hits mostly inhibitors; 300,000 compounds, 0.38% hits; AID 2100;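 note: the screen sought inhibitors and activators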
#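 Natural-substrate format: glycogen cleavage by 4 nM human enzyme, glucose read by Amplex Red coupling (Ex 573, Em 610 nm). Normalized to enzyme and no-enzyme controls.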
# N370S GC mod: inhibitors or activators of N370S glucocerebrosidase for Gaucher disease | 330,000 compounds, 0.092% hits | AID 2101 | Potency, µM (titrated, usually from 59.4 µM), most hits filed as inhibitors | N370S GC spleen homogenate, 4MU-glucoside fluorescence
# GAA inhib: blocks human lysosomal alpha-glucosidase; Potency, µM (series often up to 76.9 µM), usual class: inhibitors; P10253; 200,000 compounds, 0.005% hits; purified human GAA, 4-MU-alpha-glucoside fluorescence
#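 Read-out is 4-methylumbelliferone fluorescence (Ex 365/Em 440 nm) after NaOH/glycine stop at pH 10. Enzyme 4 nM, substrate 400 uM, pH 5.0 citrate buffer, 20 min room temperature; AC50 from Hill-equation concentration-response.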
# GLA spleen mod: inhibits or activates alpha-galactosidase in human spleen homogenate. human spleen homogenate, 4MU-alpha-Gal fluorescence, 40 min. AID 2107. 240,000 compounds, 0.008% hits. Potency, µM (doses to about 80 µM), hits mostly inhibitors. P06280
# Target sequence (P06280 32-429 limits assumed): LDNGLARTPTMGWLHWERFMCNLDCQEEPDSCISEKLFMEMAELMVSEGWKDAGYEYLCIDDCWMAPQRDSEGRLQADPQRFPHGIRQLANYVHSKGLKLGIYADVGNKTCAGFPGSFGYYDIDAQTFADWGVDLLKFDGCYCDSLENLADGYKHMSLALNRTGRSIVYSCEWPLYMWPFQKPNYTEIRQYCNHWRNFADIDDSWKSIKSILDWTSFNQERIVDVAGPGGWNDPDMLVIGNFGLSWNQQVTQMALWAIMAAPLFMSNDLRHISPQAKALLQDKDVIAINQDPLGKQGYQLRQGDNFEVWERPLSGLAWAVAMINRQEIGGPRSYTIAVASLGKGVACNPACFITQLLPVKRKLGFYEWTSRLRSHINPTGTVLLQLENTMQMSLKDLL
#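 Spleen homogenate 1 ug + cpd (titration) + 4-MU-alpha-D-galactopyranoside 1 mM; 37C 40 min; 50 mM citrate/phosphate pH 5.0, 0.01% Tween-20; stop pH 10; fluorescence 365/440; AC50 via Hill.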
# GLA inh pH 4.5: blocks human alpha-galactosidase A at pH 4.5 | P06280 | purified enzyme, 4-MU-alpha-Gal fluorescence, pH 4.5 | activity change, negative = inhibition, % at 105 µM | 230,000 tested, under 10 active | AID 1467
# A number is an active result; i = inactive; ? = inconclusive; nt = no result given; [ ] = dose if it differs, or a comment. Compounds with a hit are over-represented: about 0.43% of the library has one in this group of screens. Calls come from the whole dose curve; as a rule, active = well fitted curve in the direction sought with a large enough effect; inconclusive = small, poorly fitted or top-dose-only effect, or another doubt; inactive = no such curve, though single readings can be large; an effect the other way counts as inactive or inconclusive.
SMILES,GAA spleen mod,GAA glycogen mod,N370S GC mod,GAA inhib,GLA spleen mod,GLA inh pH 4.5
Cc1ccn2c(Nc3ccc4c(c3)OCO4)c(-c3ccc(O)cc3)nc2c1,i,11.2µM,15.8µM,nt,i,i
C[C@@]12C=Cc3occc3[C@H]1CC[C@@]13C[C@@H](CC[C@H]12)[C@@](O)(CO)C3,i,nt,i,nt,i,nt
COc1ccc2c(c1OC)C(=O)OC2CC(=O)c1ccc(O)c(O)c1 (stereo not drawn),i,14µM,i,i,i,i
COC(=O)N[C@@H](c1ccc(Br)cc1)C(C(=O)OC)C(=O)OC,i,nt,i,nt,i,i
COC(=O)C1=C(C(=O)OC)[C@@H]2Nc3ccccc3[C@@]23C[C@@H](C(=O)OC)N(S(=O)(=O)c2cccs2)C3=N1,i[17.4 µM],nt,i[12.8 µM],nt,i[17.5 µM],i
CCc1c(C)c(C#N)c2nc3ccccc3n2c1Nc1c(C)n(C)n(-c2ccccc2)c1=O,i,25.1µM,i,i,i,i
COc1ccc(/C=N/NC(=O)c2nc(-c3ccccc3)cc(-c3ccccc3)n2)cc1OC,i,i,i,i,i,i
COC(=O)c1[nH]c2cc(OC)ccc2c1N,i,35.2µM,i,i,i,i
CC(C)(C)OC(=O)NCCCCC1=CC2=CC(=O)C(C)(OC(=O)C3CCCC3)C(=O)C2=CO1 (stereo not drawn),i,nt,i,nt,i,i
CCCc1cc(Nc2c(C)n(C)n(-c3ccccc3)c2=O)n2c(nc3ccccc32)c1C#N,i,14.1µM,i,?,i,i
O=C1c2c(O)cc(O)cc2O[C@H](c2ccc(O)c(O)c2)[C@@H]1O,i,3.2µM,i,i[15.4 µM],i,i
COc1ccc(CNc2nc(-c3ccoc3)nc3ccccc23)c(OC)c1,i,nt,14.1µM,nt,i,i
Nc1cc(Cl)c(N)cc1Cl,i,28.2µM,i,i,i,i
CN(C)c1ccc(-c2cc(C3C4C=CCCC4(C)C(=O)N3Cc3ccccc3)ccc2F)cc1 (stereo not drawn),i,nt,i,nt,i,nt
Cc1cc(C)c2nc(N(CCCN(C)C)C(=O)c3ccc(S(=O)(=O)N4CCCCCC4)cc3)sc2c1,nt,nt,15.8µM,nt,nt,nt
O=C(/C=C/Nc1ccccc1Oc1ccccc1)c1ccco1,i,i,i,i,i,i
NC(N)=N/N=C/c1ccc(OCc2ccccc2Cl)cc1,i,i,22.4µM,i,i,i
CC[C@H](C)[C@H](NC(=O)[C@H](N)Cc1ccc(O)cc1)C(=O)N[C@@H](CC(N)=O)C(=O)N[C@@H](CC(C)C)C(=O)N[C@H](C(=O)N[C@@H](C(=O)N[C@@H](CCCN=C(N)N)C(=O)N[C@@H](CCC(N)=O)C(=O)N[C@@H](CCCN=C(N)N)C(=O)N[C@H](Cc1ccc(O)cc1)C(N)=O)[C@@H](C)O)[C@@H](C)CC,i,nt,i,nt,i,nt
COC(=O)[C@@H](NC(=O)N1CCc2nc(COc3ccccc3)c3c(c2C1)CO[C@@H](C)C3)C(C)C,i[17.4 µM],nt,i[12.8 µM],nt,i[17.5 µM],i
CN(C)/C=N/c1c(C#N)cnn1-c1ccc(F)c(Cl)c1,i,nt,i,nt,i,nt
C=CCN1c2ccccc2[C@]23C[C@@H](C(=O)OC)N(C(=O)COCc4ccccc4)C2=NC(C(=O)OC)=C(C(=O)OC)[C@H]13,i[17.4 µM],nt,i[12.8 µM],nt,i[17.5 µM],i
Oc1ccccc1N1CCN(c2ncccn2)CC1,i,7.9µM,i,i,i,i
O=S(=O)(c1ccc(OCC(O)CN2CCN(c3ccccc3O)CC2)cc1)N1CCOCC1 (stereo not drawn),i,6.3µM,i,i,i,i
CC1(C)CN(c2ccccc2)N(C(=O)c2ccc(F)cc2)C1=O,i,i,i,i,i,i
CC1(C(=O)O)NCCc2cc(O)c(O)cc21 (stereo not drawn),i,nt,i,nt,i,nt
SMILES,GAA spleen mod,GAA glycogen mod,N370S GC mod,GAA inhib,GLA spleen mod,GLA inh pH 4.5
O=C(O)c1cc(NCc2c(F)cccc2Cl)ccc1N1CCOCC1,i,7.08µM,i,i,i,i
COc1ccc(NC(=O)NS(=O)(=O)c2ccc(C)cc2)c(OC)c1,i,25.1µM,i,i,i,i
COc1cccc(-c2nnc3n2N=C(c2c(OC)cccc2OC)CS3)c1,i,nt,i,nt,i,nt
COc1ccc(CNC(=O)CN(c2ccc(C)cc2)S(=O)(=O)c2c(C)n[nH]c2C)cc1,nt,i,nt,nt,nt,nt
CCOC(=O)C1=C(C)NC(SCc2cc(=O)[nH][nH]2)=C(C#N)C1c1cccs1 (stereo not drawn),i,31µM,i,i,i,i
CCN1c2ccccc2NC2C1C(C(C)=O)C(=O)N2c1ccc(Cl)cc1 (stereo not drawn),i,24.9µM,i,i,i,i
OCC1=C[C@@H](O)[C@@H]2C=CO[C@@H](OC3O[C@H](CO)[C@@H](O)[C@H](O)[C@H]3O)[C@H]12 (stereo partly drawn),i,nt,i,nt,i,nt
CN(C)c1ccc(N/C=C/C(=O)C(C)(C)C)cc1,i,?,i,i,i,i
O=C(Nc1cc(S(=O)(=O)N2CCOCC2)ccc1N1CCCC1)c1cc(=O)[nH]c2ccccc12,10µM,?,i,nt,i,i
COc1ccc(C2C3C=CCC(C)C3C(=O)N2Cc2ccccc2)cc1Cl (stereo not drawn),i,nt,i,nt,i,nt
C=CCN1c2ccccc2[C@]23C[C@@H](C(=O)OC)N(S(=O)(=O)c4c(C)noc4C)C2=NC(C(=O)OC)=C(C(=O)OC)[C@H]13,i[17.4 µM],nt,i[12.8 µM],nt,i[17.5 µM],i
CCCCc1cc2c(cn1)=C(OC(=O)c1cccs1)C(C)(OC(=O)CC)C(=O)C=2 (stereo not drawn),i[17.4 µM],nt,i[12.8 µM],nt,i[17.5 µM],i
Cc1ccc(NNC(=O)c2cc(C(C)(C)C)nn2Cc2ccccc2)cc1,i,11.2µM,i,i[15.4 µM],i,i
COc1cccc(OCC(O)CN2CCC(CN3C(=O)c4cccc5cccc(c45)C3=O)CC2)c1 (stereo not drawn),i,i,i,i,i,i
O=C(Cn1c(=O)n(Cc2ccccc2)c(=O)c2sc3ccccc3c21)Nc1ccccc1,nt,7.9µM,nt,nt,nt,nt
Cc1c(N=Cc2ccncc2)c(=O)n(-c2ccccc2)n1C,i,12µM,i,i,i,i
Oc1ccc(/C=N/N2CCN(C3c4ccccc4-c4ccccc43)CC2)cc1O,i,10µM,i,nt,i,i
COc1ccc(C)cc1NCc1cccc(OC)c1OC,i,i,i,?,i,i
COc1cc(/C=N/N=C(N)N)ccc1OCc1ccc(Cl)cc1,i,i,7.94µM,i,i,i
COc1ccccc1N/N=C/c1c(CO)cnc(C)c1O,i,3.2µM,i,i,i,i
Clc1ccccc1-c1nccc(NCc2ccccc2)n1,i,nt,3.55µM,nt,i,nt
NCCCC[C@H](NC(=O)[C@@H]1CCCN1C(=O)[C@H](CO)NC(=O)[C@H](CC(=O)O)NC(=O)CNC(=O)[C@H](CCCN=C(N)N)NC(=O)CN)C(=O)O,i,nt,i,nt,i,nt

# Screening data as filed in PubChem.
